# Test results: ChEMBL document CHEMBL4513141, “CO-ADD screening of NIH (USA) - Clinical Collection” (2021)
# Measured potencies and affinities stand elsewhere.
# Tests used:
# Klebsiella pneumoniae = details: Concentration 20 uM; ASSAY_TEST Inhibition of Bacterial Growth; detection method Absorption (OD600); MEDIA CAMHB; plate type 384well; NBS; CORNING #3640; time 18 hr
# Candida albicans = details: 20 µM
# Cryptococcus neoformans = details: Concentration 20 uM; ASSAY_TEST Inhibition of Fungal Growth; detection method Resazurin; Absorption (OD600-OD570); plate type 384well; NBS; CORNING #3640
Compound,Inhibition (Klebsiella pneumoniae) [%],Inhibition (Candida albicans) [%],Inhibition (Cryptococcus neoformans) [%]
Nc1ncnc2c1ncn2[C@@H]1O[C@H](CO)C[C@@H]1O.O,6,5.13,-7.2
CS(=O)(=O)c1ccc(-c2cc(Br)sc2-c2ccc(F)cc2)cc1 [DUP-697],2.25,5.12,-8.07
Cl.O[C@@H](c1cc(C(F)(F)F)nc2c(C(F)(F)F)cccc12)[C@H]1CCCCN1,14.04,5.35,–
Nc1nc2c(ncn2COC(CO)CO)c(=O)[nH]1 [GANCICLOVIR],11.05,0,-0.42
CC(N/C(=N\C#N)Nc1ccncc1)C(C)(C)C.O (configuration not stated),0.13,1.29,-6.76
CN(C)CCN(Cc1ccccc1)c1ccccn1.Cl [TRIPELENNAMINE HYDROCHLORIDE],2.28,5.56,2.92
CC1(C)O[C@@H]2[C@@H](CO[C@@]3(COS(N)(=O)=O)OC(C)(C)O[C@@H]23)O1 [TOPIRAMATE],6.32,2.83,-6.94
Cl.NC12CC3CC(CC(C3)C1)C2 [AMANTADINE HYDROCHLORIDE],13.94,3.06,-3.67
CN(C)CCC[C@@]1(c2ccc(F)cc2)OCc2cc(C#N)ccc21.O=C(O)C(=O)O [ESCITALOPRAM OXALATE],13.63,3.94,-10.38
O=C(O)c1cccnc1 [NIACIN],4.99,2.72,-3.83
CNCCCN1c2ccccc2CCc2ccccc21.Cl [DESIPRAMINE HYDROCHLORIDE],6.09,2.92,–
O=[N+]([O-])c1cccc2cn[nH]c12 [7-NITROINDAZOLE],13.1,3.19,-0.25
CNCC(O)c1ccc(O)c(O)c1 (configuration not stated) [RACEPINEPHRINE],12.35,4.12,-0.68
Cn1cnc([N+](=O)[O-])c1Sc1ncnc2[nH]cnc12 [AZATHIOPRINE],13.95,4.62,-6.38
Nc1nc(=O)c2nc(CNc3ccc(C(=O)N[C@@H](CCC(=O)O)C(=O)O)cc3)cnc2[nH]1 [FOLIC ACID],12.05,1.12,-7.28
O=C(O)CCNC(=O)c1ccc(N=Nc2ccc(O)c(C(=O)O)c2)cc1,9.82,4.41,-5.87
Cc1sc(N)c(C(=O)c2cccc(C(F)(F)F)c2)c1C,7,1.23,-0.97
CN(C)CCOC(c1ccccc1)c1ccccc1.Cl [DIPHENHYDRAMINE HYDROCHLORIDE],1.03,4.49,4.12
O=C1CCc2ccc(OCCCCN3CCN(c4cccc(Cl)c4Cl)CC3)cc2N1 [ARIPIPRAZOLE],2.6,-0.97,6.93
Cc1cc2c(s1)Nc1ccccc1N=C2N1CCN(C)CC1 [OLANZAPINE],5.81,-0.3,-5.37
C[C@@H]1C[C@H]2[C@@H]3CCC4=CC(=O)C=C[C@]4(C)[C@@]3(F)[C@@H](O)C[C@]2(C)[C@H]1C(=O)CO [DESOXIMETASONE],9.74,2.64,2.06
Cc1cnc(NC(=O)C2=C(O)c3ccccc3S(=O)(=O)N2C)s1 [MELOXICAM],2.2,9.71,-3.68
NC(=O)c1cccnc1 [NIACINAMIDE],11.31,2.62,-0.49
Cc1ccc(N(CC2=NCCN2)c2cccc(O)c2)cc1 [PHENTOLAMINE],6.34,2.06,-2.31
CCN(CC)CCNC(=O)c1cc(Cl)c(N)cc1OC.Cl,10.19,3.69,-1.39
Oc1ncc(F)cn1,12.75,0.46,-8.59
CN1C(C(=O)Nc2ccccn2)=C(O)c2ccccc2S1(=O)=O.O,9.7,7.55,-5.24
COCCOC(=O)C1=C(C)NC(C)=C(C(=O)OC(C)C)C1c1cccc([N+](=O)[O-])c1 (configuration not stated) [NIMODIPINE],1.9,5.34,-7.18

Compound,Inhibition (Klebsiella pneumoniae) [%],Inhibition (Candida albicans) [%],Inhibition (Cryptococcus neoformans) [%]
CCN1CCC[C@H]1CNC(=O)c1c(O)c(Cl)cc(Cl)c1OC [RACLOPRIDE],6.89,2.44,1.03
CCCCCCCCCCC[C@@H](C[C@@H]1OC(=O)[C@H]1CCCCCC)OC(=O)[C@H](CC(C)C)NC=O [ORLISTAT],7.06,1.01,-4.7
CCOC(=O)N1CCC(=C2c3ccc(Cl)cc3CCc3cccnc32)CC1 [LORATADINE],12.62,2.41,-7.17
C=C[C@H]1CN2CC[C@H]1C[C@@H]2[C@@H](O)c1ccnc2ccc(OC)cc12 [QUINIDINE],12.62,-0.46,–
CS(=O)(=O)O.Oc1ccc(C2CNCCc3c2cc(O)c(O)c3Cl)cc1 (configuration not stated) [FENOLDOPAM MESYLATE],10.68,1.85,-12.04
CC[C@@]1(O)C(=O)OCc2c1cc1n(c2=O)Cc2cc3c(CN(C)C)c(O)ccc3nc2-1.Cl [TOPOTECAN HYDROCHLORIDE],17.31,1.75,-3.31
O=C1[C@H](CC[C@H](O)c2ccc(F)cc2)[C@@H](c2ccc(O)cc2)N1c1ccc(F)cc1 [EZETIMIBE],2.21,-1,-1.78
CN(C)[C@@H]1C(=O)C(C(=O)NCN2CCCC2)=C(O)[C@@]2(O)C(O)=C3C(=O)c4c(O)cccc4[C@@](C)(O)C3CC12 (some centres not stated),7.32,0.75,-8.19
C#C[C@]1(O)CC[C@H]2[C@@H]3[C@H](C)CC4=C(CCC(=O)C4)[C@H]3CC[C@@]21C [TIBOLONE],12.38,6.29,-2.16
COc1cc([C@@H]2c3cc4c(cc3[C@@H](O[C@@H]3O[C@@H]5CO[C@@H](C)O[C@H]5[C@H](O)[C@H]3O)[C@H]3COC(=O)[C@H]23)OCO4)cc(OC)c1O [ETOPOSIDE],4.81,0.59,-6.14
C[C@]12CCC(=O)C=C1CC[C@@H]1[C@@H]2[C@@H](O)C[C@@]2(C)[C@H]1CC[C@]2(O)C(=O)COC(=O)CCC(=O)O [HYDROCORTISONE HEMISUCCINATE ANHYDROUS],-3.41,4.59,6.86
CC(c1cc2ccccc2s1)N(O)C(N)=O (configuration not stated) [ZILEUTON],4.07,5.22,2.66
CC(=O)O.CC(C)C[C@H](NC(=O)[C@@H](COC(C)(C)C)NC(=O)[C@H](Cc1ccc(O)cc1)NC(=O)[C@H](CO)NC(=O)[C@H](Cc1c[nH]c2ccccc12)NC(=O)[C@H](Cc1c[nH]cn1)NC(=O)[C@H]1CCC(=O)N1)C(=O)N[C@H](CCCNC(=N)N)C(=O)N1CCC[C@@H]1C(=O)NNC(N)=O,2.33,2.52,-3.07
CCCc1c(OCCCCc2nnn[nH]2)ccc(C(C)=O)c1O [TOMELUKAST],5.45,4.49,3.29
CCN(CC)CCOC(=O)c1ccc(N)cc1.Cl [PROCAINE HYDROCHLORIDE],12,3.62,-2.16
CC1=Nc2ccc(Cl)cc2S(=O)(=O)N1 [DIAZOXIDE],19.87,4.07,-6.19
Cc1cccc(C)c1OCC(C)N.Cl (configuration not stated) [MEXILETINE HYDROCHLORIDE],13.5,3.72,-0.12
CC(=O)[C@H]1CC[C@H]2[C@@H]3C[C@H](C)C4=CC(=O)CC[C@]4(C)[C@H]3[C@@H](O)C[C@]12C [MEDRYSONE],12.23,1.89,-4.18
COc1ccc(CC2c3cc(OC)c(OC)cc3CC[N+]2(C)CCC(=O)OCCCCCOC(=O)CC[N+]2(C)CCc3cc(OC)c(OC)cc3C2Cc2ccc(OC)c(OC)c2)cc1OC.O=S(=O)(O)c1ccccc1 (configuration not stated),4.87,3.58,-0.33
C[C@]12CC[C@@H]3c4ccc(OS(=O)(=O)[O-])cc4CC[C@H]3[C@@H]1CCC2=O.[Na+] [ESTRONE SODIUM SULFATE],1.74,3.72,-4.65
NS(=O)(=O)c1cc2c(cc1C(F)(F)F)NCNS2(=O)=O [HYDROFLUMETHIAZIDE],13.59,-0.33,-2.31
NC(CO)(CO)CO.O=C(c1ccccc1)c1ccc2n1CCC2C(=O)O (configuration not stated) [KETOROLAC TROMETHAMINE],3.11,-0.08,-4.39
COc1ccc2[nH]c([S+]([O-])Cc3ncc(C)c(OC)c3C)nc2c1 (configuration not stated) [OMEPRAZOLE],7.63,27,-26.65
CC(=O)OCC(=O)[C@@]1(O)CC[C@H]2[C@@H]3CCC4=CC(=O)C=C[C@]4(C)[C@H]3[C@@H](O)C[C@@]21C [PREDNISOLONE ACETATE],12.95,0.73,-1.37
CC(N)(Cc1ccc(O)c(O)c1)C(=O)O (stereo not drawn) [METHYLDOPA (RACEMIC)],2.57,3.32,7.73
COc1ccc(C(=O)NCc2ccc(OCCN(C)C)cc2)cc1OC.Cl,9.02,4.71,-2.57
CC[C@H]1OC(=O)[C@H](C)C(=O)[C@H](C)[C@@H](O[C@@H]2O[C@H](C)C[C@H](N(C)C)[C@H]2O)[C@](C)(OC)C[C@@H](C)C(=O)[C@H](C)[C@@H]2N(CCCCn3cnc(-c4cccnc4)c3)C(=O)O[C@@]21C,3.48,0.39,-1.28
